Test results as given in PubChem BioAssay (Tox21).
Several values for one entry are separate records, joined by “and”; a condition that tells them apart may be missing. Identical values can stand only once. Records with an inconclusive call do not appear. The source holds several records for some structures; these can differ, active in one and inactive in another. Activity calls are given as the source filed them. Unless noted, calls follow the shape of the dose curve; as a rule, active = well fitted curve in the direction sought with a large enough effect in the repeat runs; inconclusive = weak or mixed curves; inactive = no such curve, though single readings can be large; an effect the other way counts as inactive or inconclusive.

Experiments:
[1] = qHTS assay to identify small molecule antagonists of the constitutive androstane receptor (CAR) signaling pathway - cell viability counter screen (AID 1224837); also: series mostly up to about 92 µM; nearly all actives have a fitted effect of over 45% in size
Outline: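 Multiplexed cytotoxicity read-out for the CAR antagonist screen: double-stable HepG2-CYP2B6-hCAR cells co-treated with 50 nM CITCO (final) and compound over 15 concentrations, incubated 23 hr, then assessed by CellTiter-Fluor fluorescence.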

[2] = target: Nuclear receptor subfamily 1 group I member 3 (Homo sapiens) (UniProt Q14994); assay: qHTS assay to identify small molecule antagonists of the constitutive androstane receptor (CAR) signaling pathway (AID 1224838); also: nearly all actives have a fitted effect of over 40% in size; also: potency is read from the fitted curve at half-maximal effect
Outline: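 Compounds were titrated across 15 concentrations onto HepG2 cells double-stably expressing hCAR and a CYP2B6-2.2kb reporter, together with 50 nM CITCO (final). After 24 h at 37 C, luciferase activity was measured by luminescence.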

[3] = qHTS assay to identify small molecule antagonists of the estrogen related receptor signaling pathway with the pleiotropic PPARgamma coactivator (PGC) from Tox21 10K library - cell viability counter screen (AID 1224840; active = well fitted cell-killing curve with a large enough effect in the repeat runs, not every such curve was filed as active; also: nearly all actives have a fitted effect of over 40% in size)
Outline: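 Step one, plate 2,000 PGC/ERR cells per well; step two, incubate 6 h at 37 C/5% CO2; step three, pin-transfer compounds; step four, incubate 17.5 h; step five, add CellTiter-Fluor and read fluorescence after 30 min.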

[4] = qHTS assay to identify small molecule antagonists of the estrogen related receptor signaling pathway with the pleiotropic PPARgamma coactivator (PGC) from Tox21 10K library (AID 1224841; call rule not given here; also: series mostly up to about 92 µM; actives are mostly falling curves and most rising ones were filed inactive; nearly all actives have a fitted effect of over 50% in size)
Outline: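 Antagonism in this quantitative HTS is taken from loss of luciferase signal in PGC/ERR cells. Cells (2,000/well) are treated with compounds in DMSO after a 6 h settling period and read by One-Glo luminescence after 18 h.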

[5] = qHTS assay to identify small molecule agonists of the estrogen related receptor signaling pathway with the pleiotropic PPARgamma coactivator (PGC) from Tox21 10K library (AID 1224842); also: nearly all actives have a fitted effect of over 15% in size
Outline: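 Luminescence from One-Glo (30 min, room temperature) measured after PGC/ERR cells had 18 h at 37 C with pinned compound (23 nL in DMSO). Cells had been seeded at 2,000 per well and pre-incubated 6 h.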

[6] = target: Thyrotropin receptor (Homo sapiens) (UniProt P16473); assay: qHTS assay to identify small molecule agonists of the thyroid stimulating hormone receptor (TSHR) signaling pathway (AID 1224843; calls by dose curve; also: nearly all actives have a fitted effect of over 45% in size; also: potency is read from the fitted curve at half-maximal effect)
Outline: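 HEK293 cells stably bearing the thyrotropin receptor were plated at 800 cells/well and challenged with compound (30 min, RT). Accumulated cAMP was quantified via cAMP-d2 competing for cryptate-tagged antibody.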

[7] = qHTS assay to identify small molecule agonists of the hypoxia (HIF-1) signaling pathway - cell viability counter screen (AID 1224844; calls by dose curve; also: nearly all actives have a fitted effect of over 50% in size)
Outline: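 Tox21 10K compounds were added to HRE-bla ME-180 cells (0.5% dialyzed FBS) and incubated 17 hrs at 37C; ATP-based CellTiter-Glo luminescence then reported cell viability in the same wells.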

[8] = qHTS assay to identify small molecule agonists of H2AX (AID 1224845; active = well fitted activation curve with a large enough effect in the signal ratio in the repeat runs, not every such curve was filed as active; the % refers to the signal ratio; also: potency is read from the fitted curve at half-maximal effect)
Outline: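 Phospho-H2AX Ser139 measured by HTRF (ex 320 nm; em 665 and 620 nm) after 24 hr antibody incubation. Compounds, 15 concentrations, 0.76% DMSO, were applied to CHO-K1 cells for 3hr at 37C before lysis.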

[9] = qHTS assay to identify small molecule agonists of the hypoxia (HIF-1) signaling pathway (AID 1224846; active = well fitted activation curve with a large enough effect in the signal ratio in the repeat runs, not every such curve was filed as active; the % refers to the signal ratio)
Outline: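 Steps: seed ME-180 HRE-bla cells (2,000/well, 0.5% dialyzed FBS); incubate 5 hrs at 37C; pin-transfer compounds or DMSO; incubate 17 hrs; add LiveBLAzer B/G substrate CCF4-AM; measure reporter activation by FRET.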

[10] = target: Nuclear receptor subfamily 1 group I member 3 (Homo sapiens) (UniProt Q14994); assay: qHTS assay to identify small molecule agonists of the constitutive androstane receptor (CAR) signaling pathway (AID 1224839);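 also: HepG2 cells stably carrying human CAR and a CYP2B6 luciferase reporter; series mostly up to about 92 µM; nearly all actives have a fitted effect of over 15% in size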
Outline: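 Luminescence read-out (ONE-Glo, 30 min, room temperature) from double-stable HepG2-CYP2B6-hCAR cells exposed 24 h to 15-point compound series in presence of 0.75 uM PK11195 final.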

Measured: Potency

Sequence of Nuclear receptor subfamily 1 group I member 3 (Homo sapiens) (Q14994 whole entry, looked up): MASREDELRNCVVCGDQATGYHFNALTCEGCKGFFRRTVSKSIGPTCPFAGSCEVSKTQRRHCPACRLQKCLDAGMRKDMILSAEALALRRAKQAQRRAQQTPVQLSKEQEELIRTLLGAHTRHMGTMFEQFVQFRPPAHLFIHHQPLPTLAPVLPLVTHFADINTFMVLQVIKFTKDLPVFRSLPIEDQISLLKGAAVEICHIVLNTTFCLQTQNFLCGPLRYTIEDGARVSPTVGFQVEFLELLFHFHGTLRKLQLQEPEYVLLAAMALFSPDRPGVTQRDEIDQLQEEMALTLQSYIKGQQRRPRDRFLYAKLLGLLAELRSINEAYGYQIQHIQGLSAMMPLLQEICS
Sequence of Thyrotropin receptor (Homo sapiens) (P16473 whole entry, looked up): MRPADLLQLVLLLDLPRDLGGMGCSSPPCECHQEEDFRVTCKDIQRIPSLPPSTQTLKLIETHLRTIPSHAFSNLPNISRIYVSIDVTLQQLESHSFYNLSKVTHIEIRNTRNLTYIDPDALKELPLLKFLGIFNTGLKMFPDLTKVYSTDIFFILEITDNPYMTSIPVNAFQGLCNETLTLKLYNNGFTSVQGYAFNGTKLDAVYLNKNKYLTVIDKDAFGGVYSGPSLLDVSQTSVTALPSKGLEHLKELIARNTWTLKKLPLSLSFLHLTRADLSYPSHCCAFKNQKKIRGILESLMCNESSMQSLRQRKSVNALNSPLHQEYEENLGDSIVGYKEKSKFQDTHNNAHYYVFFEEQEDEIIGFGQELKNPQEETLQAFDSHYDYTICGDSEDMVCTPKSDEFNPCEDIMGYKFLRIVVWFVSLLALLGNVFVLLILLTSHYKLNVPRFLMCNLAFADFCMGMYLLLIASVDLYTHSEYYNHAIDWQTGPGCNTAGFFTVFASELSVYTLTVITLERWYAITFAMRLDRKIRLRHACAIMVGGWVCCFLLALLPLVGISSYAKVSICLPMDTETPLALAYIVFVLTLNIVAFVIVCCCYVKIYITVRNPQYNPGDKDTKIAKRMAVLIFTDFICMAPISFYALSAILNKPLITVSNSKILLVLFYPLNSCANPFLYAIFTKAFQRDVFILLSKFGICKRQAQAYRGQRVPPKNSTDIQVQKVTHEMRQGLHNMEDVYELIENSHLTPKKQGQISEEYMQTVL

OCCOCCOCCO
not listed: [10]
inactive: all other assays above

CCCCCCCCCCCCc1ccccc1
not listed: [3] | [10]
inactive: all other assays above

CC(=O)CC(=O)Nc1ccccc1C
9.8 µM (active) and inactive: [6]
not listed: [10]
inactive: all other assays above

O=C1CCC(N2C(=O)c3ccccc3C2=O)C(=O)N1 (configuration not stated)
inactive: [1] | [2] | [6] | [7] | [8]

CCCCCCCCCCCCOCCO
not listed: [4] | [5] | [10]
inactive: all other assays above

O=C(O)c1ccc(C(=O)O)cc1
not listed: [4] | [5] | [10]
inactive: all other assays above

CCCCCC/C(C=O)=C\c1ccccc1
inactive: [1] | [2] | [6] | [7] | [8] | [9]

Oc1cccc2ccccc12
active: [8] 103 µM
not listed: [4] | [5] | [10]
inactive: all other assays above

O=C(O)CC(C(=O)O)C(CC(=O)O)C(=O)O (configuration not stated)
268 nM (active) and inactive: [6]
inactive: [1] | [2] | [7] | [8] | [9]

Cc1occc(=O)c1O
inactive and 50.9 µM (active): [2]
not listed: [4] | [5] | [10]
inactive: all other assays above

O=c1[nH]c(=O)n([C@H]2C[C@H](O)[C@@H](CO)O2)cc1Br
inactive: [1] | [2] | [6] | [7] | [8]

O=C(O)c1ccccc1C(c1ccc(O)cc1)c1ccc(O)cc1
not listed: [10]
inactive: all other assays above

CC(=O)OCC(=O)[C@@]12N=C(C)O[C@@H]1C[C@H]1[C@@H]3CCC4=CC(=O)C=C[C@]4(C)[C@H]3[C@@H](O)C[C@@]12C
not listed: [4] | [5] | [10]
inactive: all other assays above

O=[N+]([O-])c1ccc(/C=C/c2ccc([N+](=O)[O-])cc2S(=O)(=O)O)c(S(=O)(=O)O)c1
inactive: [1] | [2] | [3] | [7] | [9]

CC(=O)Nc1ccccc1
not listed: [4] | [5] | [10]
inactive: all other assays above

O=C(CC(C(=O)OC1CCCCC1)S(=O)(=O)O)OC1CCCCC1 (configuration not stated)
not listed: [10]
inactive: all other assays above

CC(C)c1ccc(S(=O)(=O)O)cc1
not listed: [4] | [5] | [10]
inactive: all other assays above

CCCCCCOCCO
inactive: [1] | [2] | [10] | [7] | [8] | [9]

OC[C@H]1O[C@@](CO)(O[C@H]2O[C@H](CO)[C@@H](O)[C@H](O)[C@H]2O)[C@@H](O)[C@@H]1O
not listed: [3] | [6] | [10]
inactive: all other assays above

COc1ccc2cc([C@H](C)C(=O)O)ccc2c1
inactive: [1] | [2] | [3] | [6] | [7] | [8]

O=C=NCCCCCCN=C=O
inactive: [1] | [6] | [7] | [8] | [9]
23.8 µM (active) and inactive: [2]

CCC(O)OC(O)CC (configuration not stated)
not listed: [3] | [10]
inactive: all other assays above

c1ccc(OCCOc2ccccc2)cc1
inactive: [1] | [2] | [6] | [7] | [8] | [9]

COc1ccc(NC(C)=O)cc1N
not listed: [4] | [5] | [10]
inactive: all other assays above

CN(C)CCC(c1ccccc1)c1ccccn1 (configuration not stated)
inactive: [1] | [2] | [6] | [7] | [8]

CCCCCC1=CCCC1=O
not listed: [4] | [5] | [10]
inactive: all other assays above

CCCCCCCCC/C=C/CC1CC(=O)OC1=O (configuration not stated)
not listed: [4] | [5] | [10]
inactive: all other assays above

O=C(O)c1cc(C(=O)O)cc(S(=O)(=O)O)c1
inactive: [1] | [3] | [6] | [7] | [8] | [9]

Cc1cc(C)c(C)cc1C
inactive: [1] | [6] | [7] | [8] | [9]

O=C(O)c1ccc2c(c1)C(=O)OC2=O
inactive: [1] | [3] | [6] | [7] | [8] | [9]
